Test results published in PubChem BioAssay AID630 (Emory University Molecular Libraries Screening Center, 2007).
The whole screen tested about 88,000 compounds, of which about 260 (0.3%) were called active. The sample holds actives, similar compounds and a random draw of the others, so the mix is not that of the screen.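 Rule for the calls: active = compounds that reduce the energy-transfer binding signal between the protein and its labelled peptide by more than half; inactive = the rest.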

The compounds below were run against Mothers against decapentaplegic homolog 3 (Homo sapiens) (UniProt P84022) (assay: Smad3/FoxH1 peptide binding inhibitors, primary screen, biochemical, TR-FRET (AID 630;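 note: 0% = Smad3 plus labelled peptide maximal FRET and 100% = peptide-only background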)). Details: TR-FRET Smad3/Dy647-FoxH1 peptide binding, europium anti-His; at 25 µM; active compounds read high.
Mothers against decapentaplegic homolog 3 (Homo sapiens), sequence (P84022 whole entry, looked up): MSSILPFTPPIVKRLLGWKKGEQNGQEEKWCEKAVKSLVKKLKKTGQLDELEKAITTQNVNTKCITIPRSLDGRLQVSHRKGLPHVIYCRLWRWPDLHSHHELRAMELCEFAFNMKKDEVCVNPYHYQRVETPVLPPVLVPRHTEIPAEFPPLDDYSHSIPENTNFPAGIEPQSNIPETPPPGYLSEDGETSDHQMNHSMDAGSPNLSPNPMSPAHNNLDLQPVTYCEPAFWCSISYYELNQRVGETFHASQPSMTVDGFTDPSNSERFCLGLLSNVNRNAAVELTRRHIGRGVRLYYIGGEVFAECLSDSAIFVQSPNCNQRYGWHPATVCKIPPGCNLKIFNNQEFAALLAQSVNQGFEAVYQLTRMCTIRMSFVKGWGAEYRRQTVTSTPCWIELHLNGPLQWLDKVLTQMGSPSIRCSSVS
In the case of C=CCN(C(=O)Nc1ccc2oc(C)nc2c1)c1ccccc1, the inhibition is reported as 1.13% (inactive).
In the case of CC(=O)N1CCCc2cc(S(=O)(=O)CCC(=O)N3CCN(c4ccccc4)CC3)ccc21, the inhibition is reported as 3.39% (inactive).
For O=C(O)c1ccc(C(=O)c2ccccc2C(=O)O)cc1C(=O)O, the inhibition was 63.5% (active).
For O=C(O)CCCCc1nc2ccccc2s1, the inhibition was -2.94% (inactive).
For CC(NC(=O)C1CCC(CNc2c(N3CCOCC3)c(=O)c2=O)CC1)c1ccccc1 (stereo not given), the inhibition was -2.58% (inactive).
For COc1ccc(Nc2cc(=O)oc3ccccc23)cc1, the inhibition was 1.47% (inactive).
In the case of C/C(N[O-])=C(\C)[N+]([O-])=[Co].CC(=N\[O-])/C(C)=N/[O-].[CH2-]CCN1CCOCC1.c1ccncc1, the inhibition is reported as 25% (inactive).
With CCOCCOCCC(C(=O)O)P(=O)(c1ccccc1)c1ccccc1 (stereo not given) the inhibition was 71.7% (active).
With CCOc1ccc(N=C2NC(=O)S/C2=C\c2ccc(O)cc2)cc1 the inhibition was -8.11% (inactive).
For Cc1oc2nc(SCC(=O)Nc3ccc(S(N)(=O)=O)cc3)nc(NC(=O)c3ccccc3)c2c1C, the inhibition was -117% (inactive).
CC1CCCCC1NC(=O)C1CCCN1S(=O)(=O)c1cccc2nsnc12 (stereo not given) was tested, and the inhibition was -19.4% (inactive).
In the case of Cc1ccc(-n2c(=O)cc(N3CCN(Cc4ccccc4)CC3)[nH]c2=O)cc1, the inhibition is reported as 2.1% (inactive).
COc1ccc(C)cc1S(=O)(=O)NCCc1ccccc1 was tested, and the inhibition was 7.34% (inactive).
In the case of O=C(Nc1ccc(Oc2ccccc2)cc1)c1ccco1, the inhibition is reported as -3.88% (inactive).
With C[C@H]1O[C@@H](CC(=O)O)Cc2c1c(O)c1c(O)cc(-c3cc(=O)c4c(=O)c5c(c(=O)c=4c3=O)C[C@H](CC(=O)O)O[C@@H]5C)c(O)c1c2O the inhibition was 95.5% (active).
C[C@H](CCC(=O)O)[C@@H]1CC[C@@H]2[C@H]3CC[C@H]4C[C@@H](O)CC[C@]4(C)[C@@H]3C[C@H](O)[C@]21C was tested, and the inhibition was -5.18% (inactive).
With CC(=O)c1ccc(-n2nnnc2SCC(=O)N2CCN(C(=O)c3ccco3)CC2)cc1 the inhibition was 6.3% (inactive).
With Oc1c(Br)cc(CN(Cc2cc(Br)c(O)c(Br)c2)C2CCCCC2)cc1Br the inhibition was 98.7% (active).
O=C(NC1CCC(O)CC1)c1ccc(S(=O)(=O)NCc2ccco2)cc1 (stereo not given) was tested, and the inhibition was 1.61% (inactive).
For Cn1nc(-c2ccccc2)c(CSc2cccc(Cl)c2)c1Cl, the inhibition was -0.19% (inactive).
N#CC1=C(N)N(c2ccccc2)C2=C(C(=O)CCC2)C1c1ccccc1 (stereo not given) was tested, and the inhibition was -6.32% (inactive).
CC1=NN(c2ccccc2)C(=O)[C@H]1N=Nc1ccc(S(N)(=O)=O)cc1 was tested, and the inhibition was -0.1% (inactive).
In the case of Nn1c(Cc2cccc3ccccc23)nnc1SCC(=O)N1CC(=O)Nc2ccccc21, the inhibition is reported as -9.99% (inactive).
For O=C(Cc1c[nH]c2ccccc12)OCCOC(=O)Cc1c[nH]c2ccccc12, the inhibition was 0.81% (inactive).
Cc1cccc(-n2c(Cc3cc(=O)[nH]c(=O)[nH]3)nnc2SC(C)C)c1 was tested, and the inhibition was 62% (active).
For CCOc1cc2[nH]c(=S)n(Cc3ccc(C(=O)NCCOC)cc3)c(=O)c2cc1OCC, the inhibition was -0.98% (inactive).
Cc1nc(NC(=O)C2CCCCC2)sc1C was tested, and the inhibition was 10.5% (inactive).
In the case of COc1ccc(C(=O)Nc2ccc(CN3CCOCC3)cc2)cc1, the inhibition is reported as 11% (inactive).
With Cn1nc(-c2ccccc2)c(-c2nc(-c3ccc(Cl)cc3)no2)c1Cl the inhibition was 2.93% (inactive).
With O=C(NCCCCCCNC(=O)NCc1ccco1)NCc1ccco1 the inhibition was 10.3% (inactive).
For N#CC1=C(SCc2ccc(C#N)cc2)N=C(N)C(c2nc(-c3ccccc3)cs2)C12CCCCC2 (stereo not given), the inhibition was -3.23% (inactive).
In the case of OCCNc1nc2ccccc2[nH]1, the inhibition is reported as 3.77% (inactive).
COc1ccccc1CNS(=O)(=O)c1ccc(C)cc1 was tested, and the inhibition was 9.13% (inactive).
With Cc1cc(C)nc(N2CCN(c3ncnc4c3oc3ccccc34)CC2)n1 the inhibition was 2.31% (inactive).
For COCCOCCn1cnc2ccccc21, the inhibition was 8.15% (inactive).
With O=C(NCC(=O)N(Cc1cccs1)C(C(=O)NC1CCCCC1)c1ccco1)c1cccs1 (stereo not given) the inhibition was 0.62% (inactive).
For C=CCN(C(=O)Cn1ncc2c1-c1cc(C)ccc1OC2)c1ccccc1, the inhibition was -12.8% (inactive).
For CNC(=O)c1nnc(Cc2ccc(Cl)cc2)o1, the inhibition was -6.06% (inactive).
With Cn1c(Cn2nnc3ccccc32)nnc1SCC(=O)c1ccccc1F the inhibition was 16.9% (inactive).
For Cc1cc2cc(CNC(=O)c3cccs3)ccc2[nH]1, the inhibition was 4.85% (inactive).
With O=C(OCC#CCSc1nnc(-c2ccncc2)o1)c1sc2ccccc2c1Cl the inhibition was 8.98% (inactive).
For COC(=O)c1nc(NC(=O)c2ccccc2)n[nH]1, the inhibition was 1.94% (inactive).
In the case of CCOc1ccc(NC(=O)C2CCCN(C(=O)Nc3ccccc3)C2)cc1 (stereo not given), the inhibition is reported as 10.5% (inactive).
With CCCCCCOc1ccc(OC(=O)c2cccnc2)cc1 the inhibition was 0.33% (inactive).
With c1ccc(CC2CCN(c3nc4ccccc4n4cnnc34)CC2)cc1 the inhibition was -10% (inactive).
For CC1(C)C2CCC13CS(=O)(=O)NC3C2 (stereo not given), the inhibition was 7.24% (inactive).
In the case of COc1ccc2c(c1)cc1n2CCN=C1NN, the inhibition is reported as 17.3% (inactive).
For CC(=O)C1=C(C)NC(=O)NC1c1cc(Br)ccc1OCC#N (stereo not given), the inhibition was 5.31% (inactive).
In the case of Cc1cccc(-n2c(N)cc(=O)nc2SC(C)C(=O)NC2CCCCC2)c1 (stereo not given), the inhibition is reported as 5.17% (inactive).
With O=C(Nc1cccc2ccccc12)N1CCN(Cc2ccc3c(c2)OCO3)CC1 the inhibition was 8.91% (inactive).
O=C(NC1(C(F)(F)F)NC(=O)N(Cc2cccnc2)C1=O)c1ccccc1Cl (stereo not given) was tested, and the inhibition was 40.1% (inactive).
In the case of CC(C)(C)c1ccc(C(=O)NCC(=O)OCN2C(=O)c3ccccc3C2=O)cc1, the inhibition is reported as -15.4% (inactive).
O=C(Cc1ccc(-n2c(=O)c3sccc3n(Cc3ccc(F)cc3)c2=O)cc1)NCc1ccco1 was tested, and the inhibition was -21.8% (inactive).
In the case of CCOCCCNC(=O)C(NC(=O)c1ccc(=O)[nH]c1)c1ccc(C)cc1 (stereo not given), the inhibition is reported as -19.1% (inactive).
With N#C/C(=C(\O)CCl)c1nnc2n1CCCCC2 the inhibition was 0.54% (inactive).
For O=C(COc1ccccc1)Nc1nonc1NC(=O)COc1ccccc1, the inhibition was 8.67% (inactive).
With COc1cccc(N=c2oc3c(C)ncc(CO)c3cc2C(N)=O)c1 the inhibition was 10.9% (inactive).
With CCN1CCN(c2ncnc3c2oc2nc(C)c4c(c23)CC(C)(C)OC4)CC1 the inhibition was -8.93% (inactive).
For Cc1ccc(C)c(N2C(=O)CS/C2=N\NC(=O)c2ccccc2Cl)c1, the inhibition was 3.21% (inactive).
In the case of Cc1oc(-c2ccccc2Cl)[n+]([O-])c1C, the inhibition is reported as 2.52% (inactive).
CCOC(=O)NC(C(F)(F)F)(C(F)(F)F)P(=O)(c1ccccc1)c1ccccc1 was tested, and the inhibition was 6.78% (inactive).
In the case of CC1=CC(=O)C=CC1(C)C(Cl)(Cl)Cl (stereo not given), the inhibition is reported as -10.9% (inactive).
In the case of Cn1c2c(c(=O)n(C)c1=O)C(c1cccc([N+](=O)[O-])c1)Nc1ccccc1O2 (stereo not given), the inhibition is reported as -10.5% (inactive).
For CCc1ccccc1NC(=O)CN(C)S(=O)(=O)c1ccc2c(c1)c(=O)n(C)c(=O)n2C, the inhibition was -4.79% (inactive).
With O=C(O)c1c(Br)c(Br)c(Br)c(Br)c1C1c2ccc(O)cc2Oc2cc(O)ccc21 the inhibition was 93.1% (active).
In the case of NC1=NC(=O)C2(COC(c3ccccc3Cl)OC2)S1 (stereo not given), the inhibition is reported as 8.22% (inactive).
In the case of O=C(O)[C@@H]1CCc2ccc3ccccc3c2[C@H]1c1cccc2ccccc12, the inhibition is reported as -9.06% (inactive).
CC(O)CN(Cc1ccc(Cl)cc1)CC(C)O (stereo not given) was tested, and the inhibition was 0.45% (inactive).
For CC(C)C(c1nnnn1CCc1ccccc1)N1CCN(C(=O)c2ccco2)CC1 (stereo not given), the inhibition was -1.2% (inactive).
O=C(C1=C(O)C(=O)N(Cc2ccccc2)C1c1ccco1)c1ccco1 (stereo not given) was tested, and the inhibition was 12.4% (inactive).
For COc1ccc(S(=O)(=O)Nc2ccc(F)cc2)c(C)c1C, the inhibition was -18.5% (inactive).
For CCOC(=O)c1ccc2c(c1)nc(SCC(=O)NC(C)C)n2CC, the inhibition was 20% (inactive).
CN(C)C(=O)c1cc(Br)ccc1Cl was tested, and the inhibition was 1.18% (inactive).
For CCC(c1nnnn1C1CCCC1)N1CCN(C(=O)c2ccco2)CC1 (stereo not given), the inhibition was 56.9% (active).
Cc1cccc(N2CCN(C(=O)c3cnn4c(C(F)F)cc(-c5ccccc5)nc34)CC2)c1C was tested, and the inhibition was 8.08% (inactive).
For Cc1nn(Cc2ccccc2)c2c1C(c1ccccc1)C(C#N)=C(N)O2 (stereo not given), the inhibition was 5.74% (inactive).
For Cc1ccccc1-n1c(C)cc(/C=C2\NC(=O)NC2=O)c1C, the inhibition was 10.8% (inactive).
For CCOC(=O)c1c(NC(=O)CCl)sc(C(=O)N(CC)CC)c1C, the inhibition was 14.1% (inactive).
For CC(C)Oc1ccc(Oc2ccc(C(F)(F)F)cn2)cc1, the inhibition was 0.6% (inactive).
Cc1ccc(-c2noc(CSc3nnc(-c4cccs4)n3C)n2)cc1 was tested, and the inhibition was -3.4% (inactive).
CC(=NCc1ccco1)c1c(C(F)(F)F)[nH]n(-c2nc3ccccc3s2)c1=O was tested, and the inhibition was 3.18% (inactive).
OC(COc1ccc2ccccc2c1)Cn1cncn1 (stereo not given) was tested, and the inhibition was 6.06% (inactive).
For Cc1nnc(SCc2nc3ccccc3nc2C)s1, the inhibition was 1.94% (inactive).
With COc1ccc(C2(CNC(=O)C(c3ccccc3)c3ccccc3)CCOCC2)cc1OC the inhibition was 3.2% (inactive).
O=S(=O)(O)c1ccc(O)c2ncccc12.O=S(=O)(O)c1ccc(O)c2ncccc12.[Zn] was tested, and the inhibition was 63.9% (active).
For COC(=O)c1ccc(Cc2ccccc2)o1, the inhibition was 6.44% (inactive).
With COC(=O)c1ccc(CSc2nc3cc(Cl)ccc3o2)cc1 the inhibition was 8.67% (inactive).
In the case of Cc1noc(COc2ccccc2OCc2onc(C)c2Cl)c1Cl, the inhibition is reported as -10.7% (inactive).
In the case of CCOC(=O)C1=C(C)NC(SC)=NC1c1ccccc1 (stereo not given), the inhibition is reported as -3.1% (inactive).
CCCCOc1ccc(N(CC(=O)NCC2CCCO2)C(=O)CCC(=O)Nc2cc(C)ccn2)cc1 (stereo not given) was tested, and the inhibition was 2.38% (inactive).
